Compound activity from PubChem.
NLRP3 yeast inh – inhibitors of NALP3 inflammasome in yeast | Yeast reconstituted NLRP3/ASC/caspase-1, beta-gal luminescence, 24 h | inhibition, % at 10 µM | actives 0.39% (n = 330,000) | AID 2825;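 active = inhibition of 50% or more; inactive = inhibition below 50%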
Yeast superoxide – yeast age-related superoxide inhibition as caloric restriction mimetic; actives 0.18% (n = 330,000); S. cerevisiae aged cells, superoxide DHE fluorescence; active compounds read low; superoxide response (% of plate mean), % at 10 µM;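 active = superoxide response under a set limit, about three screen SD below normal, cut at about 65% in these data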;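 note: yeast aged for seven days with compound at 30 °C before DHE staining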
TIM10 inh – TIM10 yeast growth inhibition; S. cerevisiae TIM10 strain growth, BacTiter-Glo luminescence, 24 h; inhibition, % at 10 µM; actives 1.4% (n = 330,000); AID 463195;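 active = inhibition of 40% or more at the single tested concentration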;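 note: wild-type TIM10 isogenic control strain grown at permissive 25 °C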
tim23-1 inh – inhibits growth of tim23-1 mutant yeast | actives 1.3% (n = 330,000) | S. cerevisiae tim23-1 growth, BacTiter-Glo luminescence, 24 h | AID 463212 | inhibition, % at 20 µM;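 active = growth inhibition of the mutant yeast at or above 50%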;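 note: temperature-sensitive mutant grown at 25 °C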
tim10-1 inh – growth inhibitors of tim10-1 mutant yeast | S. cerevisiae tim10-1 ts strain growth, BacTiter-Glo, 24 h | inhibition, % at 20 µM | actives 2.2% (n = 330,000) | AID 463190;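 active = inhibition of at least 40%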;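 note: mutant grown at 25 °C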
tim10 confirm – confirmation of TIM10 yeast growth inhibitors. actives 63% (n = 4,600). shares compounds with TIM10 inh. AID 463215. inhibition, % at 10 µM. S. cerevisiae tim10 strain growth, BacTiter-Glo luminescence, 24 h;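 active = inhibition of yeast growth at or above a set limit in either of two replicates at 10 µM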; note: this counterscreen used the strain with wild-type TIM10
Numbers stand for hits; n = inactive; x = no result shown. The list is not random: actives were taken first. Their share in the collection is about 3.8%.

SMILES | NLRP3 yeast inh | Yeast superoxide | TIM10 inh | tim23-1 inh | tim10-1 inh | tim10 confirm
O=C(NC(=S)Nc1ccc(F)cc1)C1CCCCC1 | n | n | n | n | n | x
COc1ccc(/C(C)=N/Nc2nc(C)c(C(C)=O)s2)cc1 | n | n | n | n | n | x
CN(C(=O)Nc1ccccc1)n1cnc2ccccc2c1=O | n | n | n | n | n | x
COC(=O)c1c(NC(=O)COc2ccc(Cl)cc2)sc2c1CC(C)(C)NC2(C)C | n | n | 46.3 | n | n | n
CCOc1cc(/C=C2\SC(=NC)N(C)C2=O)c(Br)cc1OC(C)=O | n | n | 82.4 | n | n | n
Cc1cc(C)cc(OCC(=O)OCC(=O)Nc2cc(C)nn2-c2ccccc2)c1 | n | n | 82.9 | n | n | n
Cc1c(C(=O)N2CCN(S(=O)(=O)c3ccccc3)CC2)oc2ccccc12 | n | x | 46.9 | n | n | 32.3
C/C(=N/NS(=O)(=O)c1ccc(Cl)cc1)c1ccncc1 | n | n | n | n | n | x
COc1ccc(NC(=S)NCCSc2ccc(C)cc2)c(OC)c1 | n | n | 46 | n | n | n
CCC(c1nnc(SCc2nc3ccccc3s2)n1Cc1ccccc1)N(C)C (stereo unspecified) | n | n | 41 | n | n | n
COc1cccc(CN(C)C(=S)Nc2ccc(C)c(C)c2)c1 | n | n | 46.3 | n | n | n
O=C(O)c1ccc(NC(=O)c2ccccc2NC(=O)c2ccccc2Br)cc1 | n | n | n | n | n | x
c1ccc(-c2csc(Nc3ccc4c(c3)OCCO4)n2)cc1 | n | n | 41.4 | n | n | n
Nc1nc2ccccc2n1/N=C/c1ccc(Br)cc1 | n | n | 44 | n | n | n
CC(c1ccco1)N(C(=O)c1ccccc1NS(=O)(=O)c1ccc(Cl)cc1)c1ccccn1 (stereo unspecified) | n | n | 45 | n | n | 41
COc1ccccc1Nc1nc(-c2cccc([N+](=O)[O-])c2)cs1 | n | n | n | n | n | x
COc1ccc(CNC(=O)C2CCCN(C(=O)Nc3ccccc3OC)C2)cc1 (stereo unspecified) | n | n | n | n | n | x
CCOC(=O)COn1c(=O)c(-c2cccs2)[n+]([O-])c2ccccc21 | n | n | 41.8 | n | n | n
CCOC(=O)c1ccc(S(=O)(=O)n2c(CN3CCCCC3)nc3ccccc32)cc1 | n | n | 50 | n | n | n
Cc1ccc(CC(=O)OCC(=O)NC2CCCC(C)C2C)cc1C (stereo unspecified) | n | n | 50 | n | n | n
COc1ccc(C(C[N+](=O)[O-])c2c(C)[nH]c3ccccc23)cc1OC (stereo unspecified) | n | n | n | n | n | x
N#Cc1ccc(C(=O)NC2CCCCCCC2)cc1 | n | n | n | n | n | x
COCCSc1nnc(NC(=O)c2ccco2)s1 | n | n | 67.3 | n | n | n
CCc1ccccc1NC(=S)N(Cc1cccs1)C1CCCC1 | n | n | 40 | n | n | n
Cc1ccc(CNS(=O)(=O)c2c(C)[nH]c(=O)[nH]c2=O)cc1 | n | n | n | n | n | x
SMILES | NLRP3 yeast inh | Yeast superoxide | TIM10 inh | tim23-1 inh | tim10-1 inh | tim10 confirm
CC(=O)Nc1nc(SCC(=O)Nc2nnc(C)s2)[nH]c(=O)c1NC(=O)c1cccs1 | n | n | n | n | n | x
NC(=O)c1nsc(C(=O)N(c2ccccc2F)C(C(=O)NCc2ccccc2)c2ccc(O)cc2)c1N (stereo unspecified) | n | n | 96 | n | n | n
C[C@H]1CN([C@@H](C)CO)C(=O)c2cc(NS(=O)(=O)c3ccc(Cl)cc3)ccc2O[C@@H]1CN(C)CC1CCCCC1 | n | n | n | n | n | x
Cn1c(N2CCN(S(=O)(=O)c3ccc(F)cc3)CC2)nc2ccccc21 | n | n | n | n | n | x
O=S(=O)(c1cccc(NC(=S)N2CCN(c3ccccc3)CC2)c1)C(F)F | n | n | n | n | n | x
COc1ccc(NC(=O)c2ccc(Br)o2)c([N+](=O)[O-])c1 | n | n | n | n | n | x
CCCCCn1c(CCNC(=O)c2cccs2)nc2ccccc21 | n | n | 41.2 | n | n | n
Cc1cc(C)c(NC(=O)C2=COCCO2)c(C)c1 | n | n | n | n | n | x
CNc1nnc(-c2cc3cc(Cl)ccc3oc2=O)s1 | n | n | 46.2 | n | n | 32.7
Clc1ccc(Cn2ccc(-c3ccc4c(c3)OCO4)n2)cc1Cl | n | n | 40.1 | n | n | 40.0
COc1ccc(CCN(C)C(=S)NC(=O)c2ccc(F)cc2Cl)cc1OC | n | n | 45.2 | n | n | n
O=C(/C=C/c1ccc2c(c1)OCO2)NCCSCc1ccc(Cl)cc1Cl | n | x | 41 | n | n | n
O=C(COC(=O)c1ccc([N+](=O)[O-])s1)Nc1ncc(C(F)(F)F)cc1Cl | n | n | 65 | n | n | 72
O=C(N/N=C(\c1ccccc1)c1cccnc1)c1cccc(F)c1 | n | n | n | n | n | x
Cc1ccc(OCCCSc2n[nH]c(N)n2)cc1 | n | n | n | n | n | x
COC(=O)C1C2C=CC3(CN(c4cccc(C)c4)C(=O)C13)O2 (stereo unspecified) | n | n | 94.2 | n | n | n
N/C(=N\OC(=O)Cc1ccc(Cl)cc1)c1ccncc1 | n | n | n | n | n | x
Clc1ccc(-c2nc3n(n2)Cc2ccccc2-3)cc1 | n | n | n | n | n | x
CCOc1cc(/C=C2\SC(=NC)N(C)C2=O)cc(Cl)c1OC(C)=O | n | n | n | n | n | x
O=C1NCCOC(=O)[C@H](Cc2ccc(F)cc2)C/C=C\C[C@H]1CC(=O)N(CCO)Cc1ccccc1 | n | n | 47 | n | n | n
O=C(NCc1cccc(F)c1)c1ccc(N2C(=O)Cn3c(cc4sccc43)C2=O)cc1 | n | n | n | n | n | x
CC(OC(=O)CC1CC2CCC1C2)C(=O)Nc1ccc(C(N)=O)cc1 (stereo unspecified) | n | n | n | n | n | x
CCOc1ccc(S(=O)(=O)N2CCC(C(=O)N3CCOCC3)CC2)cc1Cl | n | n | n | n | n | x
CC(O)[C@H]1CNC(=O)C(=O)N1CCC12CC3CC(CC(C3)C1)C2 (stereo partly specified) | n | n | n | n | n | x
O=C(/C=C/c1ccccc1Cl)Nc1cccc(O)c1 | n | n | n | n | n | x
SMILES | NLRP3 yeast inh | Yeast superoxide | TIM10 inh | tim23-1 inh | tim10-1 inh | tim10 confirm
NCCCCCNC(=O)c1nc[nH]c1C(=O)NCC(=O)OCc1ccccc1 | n | n | n | n | n | x
COc1ccc(Cn2c(CCC(=O)Nc3ccc(C)c(C)c3)nc3cccnc32)cc1 | n | n | n | n | n | x
CCCN(C(=O)COC(=O)CSc1ccc([N+](=O)[O-])cc1)C1CCS(=O)(=O)C1 (stereo unspecified) | n | n | n | n | n | x
O=[N+]([O-])c1ccc(N/N=C/c2cccnc2)cc1 | n | n | 41.8 | n | n | n
c1ccc(Cn2c(-c3ccco3)nc3nc4ccccc4nc32)cc1 | n | n | 42.7 | n | n | n
Nc1ccc(C#Cc2ccc3sc4ccccc4c(=O)c3c2)cc1 | n | n | n | n | n | x
